What all share (test): NCI-60 one-dose screen, 48 h (100 = growth as untreated, 0 = no growth, -100 = all killed)
Common to all, as to settings: 10 µM unless noted

Assay [1] concerns NCI-H23 lung.
In assay [2] the test system is NCI-H226 lung.
Assay [3] deals with NCI-H322M lung.
Assay [4] deals with HOP-62 NSCLC.
Assay [5] deals with NCI-H460 lung.
Assay [6] relates to HOP-92 NSCLC.
Assay [7] concerns NCI-H522 lung.
Assay [8] concerns A549/ATCC NSCLC.
Assay [9] deals with 786-0 renal.
In assay [10] the test system is COLO 205 colon.
Assay [11] concerns DU-145 prostate.
Assay [12] concerns K-562 leukemia.
Assay [13] has as its system MALME-3M melanoma.
Assay [14] deals with MDA-MB-231 breast.
The subject of assay [15] is RXF 393 renal.
For assay [16], the system named is SF-268 CNS.
For assay [17], the system named is SF-295 CNS.
Assay [18] concerns SF-539 CNS.
The subject of assay [19] is UACC-257 melanoma.
Assay [20] deals with M14 melanoma.

Compounds without any hit were thinned out: in the full panel of roughly 83,000, 20% have a hit.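 Plates (96-well) were seeded with cells, treated with compound at one concentration, and incubated for 48 hours before percent growth was determined.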 A number with no mark means an inactive call. Activity calls are given as the source filed them. Rule for the calls: active = growth percent below 10; inactive = the rest.

The text below walks through data of PubChem BioAssay (NCI).

In the case of `COC(=O)Cc1nc(C#N)c(N(C)C)o1`, the growth was 95.4% in assay [1]; 96.3% in assay [2]; 97.2% in assay [3]; 96.7% in [4]; 101% in [5]; 95.9% in assay [6]. The growth in assay [7] is 90.3%; in assay [8] it was 95.8%; in assay [9], 97.6%; in assay [10], 104%; in [11], 112%; in assay [12], 91.1%. The growth was 105% in assay [13]; 100% in [14]; 106% in assay [15]; 94.8% in [16]; 100% in [17]; 99% in assay [18]. Besides, the growth in assay [19] is 95.7%; in assay [20], 103%.

As for `C[C@@H](CO)[C@@H]1CC[C@]2(C(=O)N3CCN(C)CC3)CC[C@]3(C)[C@H](CC[C@@H]4[C@@]5(C)CC[C@H](O)C(C)(C)[C@@H]5CC[C@]43C)[C@@H]12`, the growth was 78.5% in assay [1]; 81.4% in [2]; 99.7% in assay [3]; 116% in assay [4]; 49.4% in assay [5]; 47.7% in [6]. Also, the growth in assay [7] is 74.1%; in [8] it was 88.6%; in assay [9] it was 74%; in assay [10], 90.2%; in assay [11] it was 67.7%; in [12], 4.66% (active). Moreover, the growth in assay [13] was 105%; in assay [14] it was 82.8%; in assay [15] it was 81.5%; in assay [16], 56.7%; in [17], 90.4%; in assay [18] it was 86.1%. In addition, the values for the growth in assay [19] and in assay [20] were 98% and 101%, respectively.

For `CC(C)CSc1oc(-c2ccccc2)nc1S(=O)(=O)c1ccccc1`, the growth in assay [1] is 83.4%; in [2], 75.7%; in [3] it was 99%; in [4], 94.4%; in assay [5], 97.2%; in assay [6], 45.8%. Further, the growth in assay [7] is 70.8%; in assay [8], 79.8%; in assay [9], 87%; in [10], 109%; in assay [11], 99.3%; in [12], 92.4%. Also, the growth in [13] is 95.6%; in assay [14] it was 89.4%; in assay [15] it was 82.6%; in assay [16], 87.3%; in assay [17], 84.3%; in assay [18], 101%. Moreover, the growth in [19] was 92.2%; in assay [20], 98.3%.

In the case of `COc1ccc2c(c1)c(-c1nc(-c3cn(C)c4ncccc34)cs1)cn2CCO`, the growth was 89.4% in assay [1]; 70.1% in assay [2]; 77.7% in assay [3]; 81.2% in [4]; 74.9% in assay [5]; 70.4% in [6]. For the same compound, the growth in assay [7] is 60.5%; in assay [8] it was 79.8%; in assay [9] it was 80%; in assay [10], 81.2%; in [11], 90.9%; in assay [12] it was 25.2%. The growth in assay [13] was 110%; in assay [14] it was 57%; in [15], 84.6%; in assay [16], 91.1%; in [17], 74.1%; in assay [18] it was 75%. Besides, the values for the growth in assay [19] and in assay [20] were 92.4% and 75.1%, respectively.

As for `CCOC(=O)NN1CC(O)=C(c2nc(-c3ccc(Br)cc3)cs2)C1=N`, the growth in assay [1] was 101%; in assay [2] it was 105%; in [3], 112%; in [4], 106%; in assay [5], 111%; in assay [6], 97.3%. Also, the growth was 92.1% in [7]; 88.1% in [8]; 111% in assay [9]; 112% in assay [10]; 105% in assay [11]; 78.4% in [12]. Moreover, the growth in assay [13] was 112%; in [14], 104%; in assay [15], 82.9%; in [16] it was 108%; in assay [17] it was 90.9%; in [18], 96.7%. Further, the growth in assay [19] was 96.4%; in assay [20] it was 156%.

For `Cc1ccc(Nc2nc(-c3ccc(F)cc3)c(C#N)c(=O)n2C)cc1`, the growth is 66.7% in assay [1]; 64% in [2]; 74.8% in [3]; 50.9% in assay [4]; 84.5% in assay [5]; 0.0271% (active) in assay [6]. Further, the growth is 49.7% in [7]; 61.7% in [8]; 67.5% in assay [9]; 66.8% in assay [10]; 72.7% in assay [11]; 97.6% in assay [12]. In addition, the growth in assay [13] is 45.8%; in [14], 23.4%; in assay [15], 50.2%; in assay [16], 66.5%; in assay [17], 79.1%; in [18] it was 64.8%. Also, the growth was 74.5% in [19] and 77.9% in assay [20].

Consider `O=C(Nc1ccccc1)c1sc(-c2ccccc2)cc1O`, for which the growth is 83.3% in assay [1]; 94.9% in [2]; 96.9% in assay [3]; 112% in [4]; 92.5% in assay [5]; 77% in assay [6]. In addition, the growth in [7] is 85.3%; in assay [8], 111%; in assay [9] it was 101%; in [10] it was 113%; in assay [11], 106%; in assay [12], 82.6%. Also, the growth in assay [13] is 84.8%; in assay [14] it was 105%; in [15] it was 105%; in assay [16] it was 98.1%; in assay [17] it was 95.3%; in [18], 90.8%. Besides, the growth in assay [19] was 128%; in assay [20] it was 96.2%.

Regarding `COc1ccc(C2C3=C(COC3=O)N(CCO)c3cc4c(cc32)OCCO4)cc1OC` (stereo not given), the growth in assay [1] was 34.3%; in assay [2], 41.2%; in assay [3] it was 51.4%; in assay [4], 46.3%; in assay [5] it was 10.4%; in assay [6], 40.8%. Further, the growth in [7] is -13.9% (active); in assay [8] it was 51.2%; in assay [9] it was 27.7%; in assay [10], -4.68% (active); in [11] it was 14.6%; in assay [12], 27.6%. For the same compound, the growth is 41.7% in assay [13]; 56.8% in assay [14]; 5.27% (active) in assay [15]; 51.7% in [16]; 3.18% (active) in [17]; -2.02% (active) in [18]. The figures for the growth in assay [19] and in assay [20] were 44.1% and 13.6%, respectively.
